Screening data as filed in PubChem BioAssay.
An excerpt weighted towards active compounds, which were near 3.1% of everything screened.
p53null 32C tox = p53 null cell cytotoxicity, permissive temperature; AID 903; H1299-neo p53 null cells, ATP luminescence, 24 h, 32C; Potency, µM (highest dose often 46.1 µM), without a hit: at the top dose activity change, negative = cytotoxicity, most hits filed as cytotoxic; hit rate 0.62% among 55,000;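 also: 0% = DMSO only and -100% = full killing by 100 µM tamoxifen; nearly all actives have a fitted effect of over 55% in size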
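Cytotoxicity: H1299-neo (no p53), 32C, 24 h treatment. Concentrations up to 46 uM. Readout cellular ATP, luminescence. Normalization to DMSO basal and tamoxifen 100 uM maximal kill.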
pS6 MEF inh = inhibitors of mTORC1 signaling in Tsc2-/- p53-/- MEF cells | Potency, µM (series often up to 38.3 µM), for the others: at the top dose activity change, negative = inhibition, hits mostly inhibitors | AID 493208 | hit rate 0.78% among 44,000 | Tsc2-/- p53-/- MEF, phospho-rpS6 immunofluorescence/PI, 24 h;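 also: plate controls were DMSO for no effect and rapamycin for full effect; nearly all actives have a fitted effect of over 50% in size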
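Immunofluorescence of rpS6 phosphorylation in Tsc2-/-, p53-/- MEFs after 24 h compound exposure, normalized to propidium iodide signal. Activity is expressed as % positive cells, thresholded with 7.5 nM rapamycin.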
PMP22 txn = modulators of PMP22 gene transcription in S16 Schwann cells. S16 Pmp22-F2sN Schwann cells, FLuc/NLuc coincidence luminescence, 24 h. Potency, µM (top dose mostly 57.5 µM), inactives show top-dose activity change, negative = inhibition, hits mostly inhibitors. hit rate 2% among 43,000. AID 1508649; active = clear falling dose curves in both reporters; inconclusive = both reporters move, but less clearly or upward; inactive = either reporter flat; the % is the NLuc reporter signal
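Luminescent read-out of sequential FLuc and NLuc signals from a reporter embedded in the Pmp22 3' UTR of S16 Schwann cells, taken after 24 h compound exposure at 37C; compounds reducing both signals score as inhibitors of expression.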
p53null 39C tox = p53 null cell cytotoxicity, nonpermissive temperature | H1299 p53-null (neo) cells, 39C, ATPlite viability, 24 h | Potency, µM (doses to about 46.1 µM), for the others: at the highest dose activity, negative = cell killing, most hits filed as cytotoxic | hit rate 0.97% among 55,000 | AID 904;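 also: 0% = DMSO only and -100% = full killing by 100 µM tamoxifen; nearly all actives have a fitted effect of over 50% in size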
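Temperature-shift cytotoxicity format: compound titrations on p53-null or A138V-expressing H1299 cells held 24 hr at 39C, cell ATP then measured, AC50 from Hill model.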
SKOV3 invasion = blocks SKOV3ip1 adhesion and invasion in omental model; AID 1963576; Potency, µM (titrated, usually from 45.8 µM), for the others: top-dose activity change, negative = inhibition, hits mostly inhibitors; hit rate 0.1% among 46,000; SKOV3ip1-GFP adhesion/invasion on 3D omental model, fluorescence;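 also: plate controls were DMSO wells for no effect and tomatine positive control wells for full effect; nearly all actives have a fitted effect of over 65% in size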
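Adhesion/invasion was scored as fixed GFP-labeled SKOV3ip1 cell counts (488/509 nm), normalized to DMSO and tomatine controls. Cancer cells in serum-free medium, with four compound doses (0.36-46 umol/L), sat 2 hr at RT then 16 hr at 37 C on a 48 hr fibroblast/mesothelial/ECM culture.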
S16 F2sN tox = toxic to S16 Pmp22-F2sN Schwann cells. S16 Pmp22-F2sN Schwann cells viability, CellTiter-Glo, 24 h. AID 1508642. Potency, µM (top dose mostly 57.5 µM), inactives show top-dose activity change, negative = cytotoxicity, hits mostly cytotoxic. hit rate 0.48% among 43,000; also: nearly all actives have a fitted effect of over 65% in size
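Used to flag compounds lowering reporter output through toxicity, this quantitative HTS measures ATP-based CellTiter-Glo luminescence in S16 Pmp22-F2sN Schwann cells after 24 h compound exposure at 37C.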
Starred values were filed as active, the others as inactive; i = inactive; ? = inconclusive; . = no result shown. Unless noted, calls follow the shape of the dose curve; as a rule, active = well fitted curve in the direction sought with a large enough effect; inconclusive = small, poorly fitted or top-dose-only effect, or another doubt; inactive = no such curve, though single readings can be large; an effect the other way counts as inactive or inconclusive. Unless noted, % is scaled to controls: 0 for no effect and ±100 for the full control effect; potency is read from the fitted curve at half-maximal effect.

SMILES	p53null 32C tox	pS6 MEF inh	PMP22 txn	p53null 39C tox	SKOV3 invasion	S16 F2sN tox
COc1ccc2oc(=O)c(C(=O)Nc3cccc(C(=O)O)c3)cc2c1	10µM*	0.7%	8.7%	7.94µM*	6.0%	4.6%
COc1ccc(CCNC(=O)CCCn2c(=O)c3ccccc3n(CC(=O)Nc3cc(Cl)ccc3C)c2=O)cc1OC	?	?	?	12.6µM*	i	20.1%
COc1ccccc1NC(=O)C1CCC(CNS(=O)(=O)c2ccc3c(c2)CC(C)N3C(C)=O)CC1 (stereo unspecified)	10.5%	?	18.9µM*	-6.7%	i	?
CCC1=Nc2cc(C(=O)NC3CCCC3)ccc2Sc2ccc(Br)cc21	20.7%	-25.8%	10µM*	?	i	?
CCCCN1C(C(=O)c2ccccc2)=C(OC(C)=O)c2ccccc2S1(=O)=O	?	?	?	5.01µM*	-10.1%	?
CCOc1ccc(OCC)c(NC(=O)c2nnn(Cc3cc(Br)ccc3OC)c2N)c1	-6.9%	4.3%	-16.0%	-27.7%	i	14.5%
Oc1ccccc1CNc1cnc2ccccc2c1	-3.7%	.	.	-12.6%	.	.
O=C1CCCC(=O)C1C(=O)c1ccc(C(F)(F)F)cc1[N+](=O)[O-]	.	.	.	.	4.4%	.
COc1ccc(CNCCC(c2ccc3c(c2)OCO3)c2ccccc2OC)cc1 (stereo unspecified)	3.6%	?	?	12.6µM*	?	?
COc1ccc(-c2nc3cc(NC(=O)Cc4ccc(Cl)cc4)ccc3o2)cc1OC	?	4.14µM*	?	10µM*	-2.7%	7.4%
COc1ccc(S(=O)(=O)N(C(=O)c2ccncc2)c2ccc3oc4c(c3c2)CCCC4)cc1	16.2%	.	.	.	.	.
CCOc1ccccc1NC(=O)c1sc2nc(C)cc(C)c2c1N	-1.4%	2.8%	?	3.6%	9.1%	-1.7%
O=C(O)C1=CO[C@@H](O[C@@H]2O[C@H](CO)[C@H](O)[C@H](O)[C@H]2O)[C@@H]2C(CO)=CC[C@H]12	.	.	.	.	-3.5%	.
CC(C)c1nnc(NC(=O)c2nc(SCc3ccc(F)cc3)ncc2Cl)s1	-12.4%	-3.1%	-4.4%	-13.2%	6.9%	8.0%
O=C(C1CC1)N1CCc2cc(Br)cc(S(=O)(=O)Nc3ccc(F)c(F)c3)c21	25.1µM*	0.0%	?	12.6µM*	34.5%	?
CCOc1ccc(S(=O)(=O)N(C(=O)c2ccncc2)c2ccc3oc(C)c(C(=O)OC)c3c2)cc1	41.9%	5.21µM*	?	?	i	?
Cc1ccc(-c2c(C)n3c4c(=O)n(C)c(=O)n(C)c4nc3n2CCCO)cc1	-6.5%	-4.5%	?	-11.7%	9.8%	31.6µM*
Cc1cc(C)cc(OC(=O)c2cc(-c3ccc4c(c3)OCCO4)on2)c1	?	1.4%	-9.3%	31.6µM*	4.8%	4.4%
COc1ccc(C(=O)CC2(O)C(=O)N(Cc3cccc(C(F)(F)F)c3)c3ccccc32)cc1 (stereo unspecified)	14.9%	?	?	?	i	?
COc1ccc(Cl)cc1S(=O)(=O)NCc1ccc2c(c1)CCN2C(=O)c1cccc(C)c1	10.4%	?	10.6µM*	?	-9.0%	14.1µM*
O=C(c1ccc(C=Cc2n[nH]c3ccccc23)cc1)N1CCNCC1	.	.	.	.	6.6%	.
CC1=Nc2cc(C(=O)NC3CCCC3)ccc2Sc2ccc(Br)cc21	16.8%	?	?	16.3%	25.0%	2.6%
CC(=O)N[C@H]1[C@@H]([C@H](O)[C@H](O)CO)OC(C(=O)O)=C[C@@H]1N=C(N)N	.	.	.	.	-8.4%	.
Cc1cccc(-n2ncc3c(N4CCCC(C)C4)ncnc32)c1 (stereo unspecified)	3.16µM*	0.6%	?	2µM*	i	-0.2%
CC(C)(N)c1ccc(-c2nc3ccccc3nc2-c2ccccc2)cc1	.	.	.	.	-2.0%	.
SMILES	p53null 32C tox	pS6 MEF inh	PMP22 txn	p53null 39C tox	SKOV3 invasion	S16 F2sN tox
COc1ccc(/C=N/Nc2nncc3ccccc23)cc1	4.47µM*	.	.	.	.	.
CCCN1C(C(=O)c2ccccc2)=C(OC(=O)c2ccc(OC)cc2)c2ccccc2S1(=O)=O	-17.2%	1.1%	?	-19.7%	i	-14.9%
O=C(C=CC=Cc1ccc2c(c1)OCO2)N1CCCCC1	.	.	.	.	-25.2%	.
CCCc1nn2cc(-c3ccc(C)c(C)c3)nc2s1	7.94µM*	0.8%	-0.1%	10µM*	4.1%	-0.3%
O=C(O)c1ccc2nc(-c3cc4cccc(O)c4oc3=O)[nH]c2c1	10µM*	3.7%	-1.8%	?	-8.1%	?
CCOc1ccc2oc(=O)cc(CN3CCN(c4ccccc4)CC3)c2c1	4.9%	4.8%	?	9.9%	?	-23.6%
CSc1ccc(CCNC(=O)CCCn2c(=O)c3cccn3c3ccccc32)cc1	59.3%	?	-10.8%	12.6µM*	i	5.5%
COc1cc(=C2C=c3ccccc3=N2)[nH]c1=Cc1[nH]c(C)cc1C	.	.	.	.	-18.3%	.
Cc1ccc(Nc2c3c(nc4nncn24)CCC3)cc1	4.9%	1.7%	?	-5.1%	6.6%	3.6%
